# Results as given in PubChem BioAssay (NCI).
# The panel holds about 79,000 compounds, 15% with a hit somewhere; the sample as a whole holds those more often. A number with no mark means an inactive call. The source made the active and inactive calls. Cut-off read from the data, not from the text of the source: active = growth inhibition above about 70%; inactive = the rest.
# Assay: NCI Yeast Anticancer Drug Screen. Data for the cln2 rad14 strain (AID 165);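 note: 0% = growth equal to vehicle treated cultures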
# Conditions: S. cerevisiae cln2 rad14 strain, at 50.0 µM (retest, dose inferred, filed as 5.0), stronger effect = higher value
# In short: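 Relative to vehicle controls, growth inhibition of compound-treated cln2 rad14 yeast was recorded.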
row,Structure (SMILES),growth inhibition
1,Cc1ccc(S(=O)(=O)N/N=C2/CC[C@H](C(C)(C)C)C[C@@H]2C)cc1,85% (active)
2,Nc1ccc2c(c1)CCc1ccccc1-2,8%
3,CN(C)CCC(=O)[C@@]1(O)CC[C@H]2[C@@H]3CC=C4C[C@@H](O)CC[C@]4(C)[C@H]3CC[C@@]21C,34%
4,CC(=O)OC1COC(N2C(=O)C(=O)c3cc(Br)ccc32)C(OC(C)=O)C1OC(C)=O (configuration not stated),-4%
5,Cc1ccc(N2CCN(c3c(N)cncc3Br)CC2)cc1,-15%
6,O=C(O)c1ccccc1SC(Sc1ccccc1C(=O)O)c1cccc(Cl)c1,87% (active)
7,CC[N+](C)(CC)CCC(=O)/C=C/c1ccccc1,49%
8,COc1ccc(C(C)c2cc3c(cc2OC/C(C)=N/NC(N)=O)OCO3)cc1 (configuration not stated),97% (active)
9,CN=C(N)N/N=C(\C)c1ccc2c(c1)Cc1cc(Cl)ccc1-2,56%
10,CCCCCCCCN/N=C(/C)CCCCCO,-2%
11,O=[N+]([O-])c1cccc2c(O)cccc12,30%
12,O=C1C(=O)c2ccccc2C(O)=C1Sc1ccccc1,88% (active)
13,CC(=O)N(O)c1ccc2c(c1)Cc1cc(F)ccc1-2,21%
14,CC12CCC(=O)C=C1CCC1C2CCC2(C)C(c3cnc[nH]3)CCC12 (configuration not stated),43%
15,O=C1OC(C2OC(=O)C(=O)C2C(=O)c2ccc(Cl)c(Cl)c2)C(C(=O)c2ccc(Cl)c(Cl)c2)C1=O (configuration not stated),84% (active)
16,CC/C(C)=C1\CCC(CN2CCOCC2)C1=O (configuration not stated),45%
17,COc1ccc(C2CC(=O)CC(=O)C2)cc1,-20%
18,Cc1ccc(O)c(C(c2ccc([N+](=O)[O-])cc2)c2cc(C)ccc2O)c1,53%
19,O=C1OS(=O)(=O)c2cc3c(cc21)C1C(C2C3C3(Cl)C(Cl)=C(Cl)C2(Cl)C3(Cl)Cl)C2(Cl)C(Cl)=C(Cl)C1(Cl)C2(Cl)Cl (configuration not stated),77% (active)
20,CCOC(=O)C1SC(=S)N(C)C1=O (configuration not stated),99% (active)
21,O=C(c1ccc(Cl)c([N+](=O)[O-])c1)c1ccc(Cl)c([N+](=O)[O-])c1,80% (active)
22,Cc1cc[c]([Sn]([Cl])([O][Sn]([Cl])([c]2ccc(C)cc2)[c]2ccc(C)cc2)[c]2ccc(C)cc2)cc1,35%

# Same assay, conditions: S. cerevisiae cln2 rad14 strain, at 50.0 µM, stronger effect = higher value
row,Structure (SMILES),growth inhibition
1,O=C(O)/C=C/C(=O)Nc1cccc2ccccc12,2.25%
2,CCCCCN=C(C)C(C)=NCCCCC,83.7% (active)
3,Oc1ccc(N=Nc2ccccc2)c(O)c1.Oc1ccc(N=Nc2ccccc2)c(O)c1.[Cu],97.3% (active)
4,NNc1c(Cl)cc(Cl)cc1Cl,97.8% (active)
5,C=C1C[C@H](O)[C@H]2C(C[Se]c3ccccc3)C(=O)O[C@@H]2[C@H]2[C@H](C)C(O)C[C@@H]12 (some centres not stated),-32.1%
6,O=C(CBr)Oc1ccc(-c2cccc(Br)c2)cc1,98.6% (active)
7,CCCCC1=NCCc2c1cc1c([nH]c3ccccc31)c2C,48%
8,CCOC(=O)NC(=S)Nc1ccsc1,56.8%
9,CCCCCCCCCCCCCCCCNC(C)c1ccccc1 (configuration not stated),97.5% (active)
10,Cc1ccc(C2(O)CC(c3ccc([N+](=O)[O-])o3)=NN2C(=O)COc2ccc(Cl)cc2)cc1 (configuration not stated),70.3% (active)
11,CCOC(=O)/C(C#N)=C/c1ccccc1Br,3.6%
12,CCCCCCCCCCCCCCCCNCCCCCCCC(=O)O,72% (active)
13,CC[N+]1(C)CCC(O)(c2ccc(Cl)c(Cl)c2)C(C(=O)c2ccc(Cl)c(Cl)c2)C1 (configuration not stated),99.5% (active)
14,CC(=O)Nc1nnc(-c2coc3ccccc3c2=O)s1,10.7%
15,CCC(C)(C)NCCCCCNc1cc(OC)cc2cccnc12,21.4%
16,CSC(=Nc1ccccc1)/N=C(\SCc1ccccc1)N(C)C,98.8% (active)
17,N=Cc1cc([N+](=O)[O-])ccc1O,94.5% (active)
18,CCCCCCCC(=O)/C=C/c1ccc(C)cc1,30.2%
19,Cc1ccc(S(=O)(=O)N/N=C2/CC[C@H](C(C)(C)C)C[C@@H]2C)cc1,87.7% (active)
20,Nc1ccc2c(c1)CCc1ccccc1-2,50.4%

row,Structure (SMILES),growth inhibition
1,CN(C)CCC(=O)[C@@]1(O)CC[C@H]2[C@@H]3CC=C4C[C@@H](O)CC[C@]4(C)[C@H]3CC[C@@]21C,-18%
2,CC(=O)OC1COC(N2C(=O)C(=O)c3cc(Br)ccc32)C(OC(C)=O)C1OC(C)=O (configuration not stated),19.1%
3,Cc1ccc(N2CCN(c3c(N)cncc3Br)CC2)cc1,46.5%
4,O=C(O)c1ccccc1SC(Sc1ccccc1C(=O)O)c1cccc(Cl)c1,90% (active)
5,CC[N+](C)(CC)CCC(=O)/C=C/c1ccccc1,53.1%
6,COc1ccc(C(C)c2cc3c(cc2OC/C(C)=N/NC(N)=O)OCO3)cc1 (configuration not stated),19.6%
7,CN=C(N)N/N=C(\C)c1ccc2c(c1)Cc1cc(Cl)ccc1-2,93.1% (active)
8,CCCCCCCCN/N=C(/C)CCCCCO,22.8%
9,O=[N+]([O-])c1cccc2c(O)cccc12,33.8%
10,O=C1C(=O)c2ccccc2C(O)=C1Sc1ccccc1,79.3% (active)
11,CC(=O)N(O)c1ccc2c(c1)Cc1cc(F)ccc1-2,92.5% (active)
12,CC12CCC(=O)C=C1CCC1C2CCC2(C)C(c3cnc[nH]3)CCC12 (configuration not stated),34.9%
13,O=C1OC(C2OC(=O)C(=O)C2C(=O)c2ccc(Cl)c(Cl)c2)C(C(=O)c2ccc(Cl)c(Cl)c2)C1=O (configuration not stated),34.5%
14,CC/C(C)=C1\CCC(CN2CCOCC2)C1=O (configuration not stated),48.8%
15,COc1ccc(C2CC(=O)CC(=O)C2)cc1,-3.35%
16,Cc1ccc(O)c(C(c2ccc([N+](=O)[O-])cc2)c2cc(C)ccc2O)c1,89.7% (active)
17,O=C1OS(=O)(=O)c2cc3c(cc21)C1C(C2C3C3(Cl)C(Cl)=C(Cl)C2(Cl)C3(Cl)Cl)C2(Cl)C(Cl)=C(Cl)C1(Cl)C2(Cl)Cl (configuration not stated),60.9%
18,CCOC(=O)C1SC(=S)N(C)C1=O (configuration not stated),99.1% (active)
19,O=C(c1ccc(Cl)c([N+](=O)[O-])c1)c1ccc(Cl)c([N+](=O)[O-])c1,39.5%
20,Cc1cc[c]([Sn]([Cl])([O][Sn]([Cl])([c]2ccc(C)cc2)[c]2ccc(C)cc2)[c]2ccc(C)cc2)cc1,83.1% (active)
